Where a name gives a salt, the structure may show the parent alone. ± gives the standard deviation of the averaged measurements.
tested on: E. coli TESEC Alr+ wild-type control; test: growth (OD600 after 10 h); higher = more growth (less inhibition); settings: compound 0.1 mM; raw OD600 reference: median of DMSO wells 0.49, cell-free background 0.052
Procedure: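 TESEC Mtb Alr E. coli (ΔaraC ΔtolC ΔentC Δalr ΔdadX, arabinose-inducible Mtb Alr) or the Alr+ wild-type control strain, grown in defined M9-fructose medium without D-alanine in 96-well plates with Prestwick library compounds at 0.1 mM and 1% DMSO. Low Alr induction is 0.1 µM arabinose and high induction is 10 mM arabinose.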

Compared with `CN1C(C(=O)Nc2ccccn2)=C(O)c2ccccc2S1(=O)=O` [Piroxicam], `COC(=O)Nc1nc2cc(C(=O)c3ccccc3)ccc2[nH]1` [Mebendazole] is higher in growth: 0.4032 ± 0.0031 for the first, 0.588 ± 0.031 for the second.

Compared with `Cc1cc(C(C)(C)CC(C)(C)C)ccc1OCCOCC[N+](C)(C)Cc1ccccc1` [Methyl benzethonium chloride], `NS(=O)(=O)c1cc2c(cc1Cl)N=C(CSCc1ccccc1)NS2(=O)=O` [Benzthiazide] is higher in growth: 0.0474 ± 0.00066 for the first, 0.606 ± 0.051 for the second.

`CCC(C)n1ncn(-c2ccc(N3CCN(c4ccc(OCC5COC(Cn6cncn6)(c6ccc(Cl)cc6Cl)O5)cc4)CC3)cc2)c1=O` (stereo not given) [Itraconazole] and `CC(C)N1CCN(c2ccc(OCC3COC(Cn4cncn4)(c4ccc(Cl)cc4Cl)O3)cc2)CC1` (stereo not given) [Terconazole] are within error of each other in growth: 0.44 ± 0.018 for the first, 0.462 ± 0.031 for the second.

`Nc1c2c(nc3ccccc13)CCCC2O` (racemic) [Hydroxytacrine maleate (R,S)] and `c1ccc2c(c1)CCCC2C1=NCCN1` (stereo not given) [Tetrahydrozoline hydrochloride] are within error of each other in growth: 0.612 ± 0.088 for the first, 0.479 ± 0.063 for the second.

`Cc1onc(-c2ccccc2)c1C(=O)N[C@@H]1C(=O)N2[C@@H]1SC(C)(C)[C@@H]2C(=O)O` [Oxacillin sodium] and `CC=CC1=C(C(=O)O)N2C(=O)[C@@H](NC(=O)[C@H](N)c3ccc(O)cc3)[C@H]2SC1` [Cefprozil] are within error of each other in growth: 0.492 ± 0.054 for the first, 0.543 ± 0.068 for the second.

Compared with `CC(=O)[C@H]1CC[C@H]2[C@@H]3C[C@H](C)C4=CC(=O)CC[C@]4(C)[C@H]3[C@@H](O)C[C@]12C` [Medrysone], `CC(=O)[C@H]1CC[C@H]2[C@@H]3CCC4=CC(=O)CC[C@]4(C)[C@H]3CC[C@]12C` [Progesterone] is lower in growth: 0.457 ± 0.067 for the first, 0.101 ± 0.0049 for the second.

`CCN(CC)CC(=O)Nc1c(C)cccc1C` [Lidocaine hydrochloride] and `CCN(CC)CCNC(=O)c1cc(S(C)(=O)=O)ccc1OC` [Tiapride hydrochloride] are within error of each other in growth: 0.586 ± 0.028 for the first, 0.481 ± 0.087 for the second.

Going from `Nc1cc(-c2ccncc2)c[nH]c1=O` [Amrinone] to `c1ccc2[nH]c(-c3cscn3)nc2c1` [Tiabendazole], the growth rises from 0.446 ± 0.027 to 0.572 ± 0.075.

`CCN(CC)CC#CCOC(=O)C(O)(c1ccccc1)C1CCCCC1` (stereo not given) [Oxybutynin chloride] and `CCC(=O)O[C@@H](O[P@](=O)(CCCCc1ccccc1)CC(=O)N1C[C@H](C2CCCCC2)C[C@H]1C(=O)O)C(C)C` [Fosinopril] are within error of each other in growth: 0.41 ± 0.043 for the first, 0.508 ± 0.076 for the second.

`CCCCOc1ccc(C(=O)CCN2CCCCC2)cc1` [Dyclonine hydrochloride] and `CCOc1ccc(NC(C)=O)cc1` [Phenacetin] are within error of each other in growth: 0.449 ± 0.034 for the first, 0.506 ± 0.071 for the second.

`CN[C@@H]1[C@@H](O)[C@@H](O[C@@H]2[C@@H](O)[C@H](O[C@H]3OC(CN)=CC[C@H]3N)[C@@H](N)C[C@H]2N)OC[C@]1(C)O` [Sisomicin sulfate] and `CCOC(=O)O[C@]1(C(=O)COC(=O)CC)CC[C@H]2[C@@H]3CCC4=CC(=O)C=C[C@]4(C)[C@H]3[C@@H](O)C[C@@]21C` [Prednicarbate] are within error of each other in growth: 0.198 ± 0.21 for the first, 0.38 ± 0.015 for the second.

First: CCC(=O)OCC(=O)[C@@]1(OC(=O)CC)[C@@H](C)C[C@H]2[C@@H]3CCC4=CC(=O)C=C[C@]4(C)[C@@]3(Cl)[C@@H](O)C[C@@]21C [Beclomethasone dipropionate]
Second: CCOC(=O)C1=C(COCCN)NC(C)=C(C(=O)OC)C1c1ccccc1Cl (stereo not given) [Amlodipine]
The growth of the first is lower: 0.499 ± 0.027 for the first, 0.566 ± 0.028 for the second.

First: C[C@]12CC[C@@H]3c4ccc(O)cc4CC[C@H]3[C@@H]1CCC2=O [Estrone]
Second: CCN1CCN(c2cc3c(cc2F)c(=O)c(C(=O)O)cn3C2CC2)CC1 [Enrofloxacin]
The growth of the first is higher: 0.511 ± 0.013 for the first, 0.0543 ± 0.0025 for the second.

`CCN(CC)CCNC(=O)COc1ccc(OC)cc1` [Mefexamide hydrochloride] and `CCN(CC)C(=O)Nc1ccc(OCC(O)CNC(C)(C)C)c(C(C)=O)c1` (stereo not given) [Celiprolol HCl] are within error of each other in growth: 0.501 ± 0.067 for the first, 0.455 ± 0.027 for the second.

`O=C1CN(/N=C/c2ccc(-c3ccc([N+](=O)[O-])cc3)o2)C(=O)N1` [Dantrolene sodium salt] and `CN1CCC(=C2c3ccccc3C=Cc3ccccc32)CC1` [Cyproheptadine hydrochloride] are within error of each other in growth: 0.446 ± 0.023 for the first, 0.452 ± 0.11 for the second.

Going from `CC[C@]12CCCN3CCc4c(n(c5ccccc45)[C@@](O)(C(=O)OC)C1)[C@@H]32` [Vincamine] to `CC(=O)c1ccc2c(c1)N(CCCN1CCC(CCO)CC1)c1ccccc1S2` [Piperacetazine], the growth falls from 0.503 ± 0.059 to 0.405 ± 0.0056.

`O=C(O)c1ccccc1OP(=O)(O)O` [Fosfosal] and `COC(=O)Nc1nc2cc([S+]([O-])c3ccccc3)ccc2[nH]1` (stereo not given) [Oxfendazol] are within error of each other in growth: 0.561 ± 0.049 for the first, 0.634 ± 0.024 for the second.

`O=C1NCN(c2ccccc2)C12CCN(CCCC(c1ccc(F)cc1)c1ccc(F)cc1)CC2` [Fluspirilen] and `CN(C)C(=O)C(CCN1CCC(O)(c2ccc(Cl)cc2)CC1)(c1ccccc1)c1ccccc1` [Loperamide hydrochloride] are within error of each other in growth: 0.055 ± 0.0016 for the first, 0.0784 ± 0.034 for the second.

First: CN(C)CCOC1=Cc2ccccc2Sc2ccc(Cl)cc21 [Zotepine]
Second: CN(C)CCCC1(c2ccc(F)cc2)OCc2cc(C#N)ccc21 (stereo not given) [Citalopram Hydrobromide]
The growth of the first is lower: 0.0664 ± 0.019 for the first, 0.476 ± 0.068 for the second.

`CN(C)CCCSC(=N)N` [Dimaprit dihydrochloride] and `Nc1nc(=O)c2c([nH]1)NC[C@@H](CNc1ccc(C(=O)N[C@@H](CCC(=O)O)C(=O)O)cc1)N2C=O` [Folinic acid calcium salt] are within error of each other in growth: 0.617 ± 0.017 for the first, 0.567 ± 0.12 for the second.
